Measurements taken from PubChem BioAssay AID504534 (National Center for Advancing Translational Sciences (NCATS), 2011).
Results filed as inconclusive are left out. Active and inactive are the calls of the source. Calls come from the whole dose curve; as a rule, active = well fitted curve in the direction sought with a large enough effect; inconclusive = small, poorly fitted or top-dose-only effect, or another doubt; inactive = no such curve, though single readings can be large or run the other way.

Test: Secondary Assay for Inhibitors of Human Cdc-like kinase 4 (Clk4): HEK-293 Cell Viability Assay;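 note: % of control where 0% means no effect; cytotoxic hits lower the ATP light signal so activity reflects loss of viability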
Conditions: HEK-293 viability, ATP luminescence (CellTiter-Glo), 24/48 h; series mostly up to 46.1 µM; activity change, negative = cytotoxicity: at the top concentration
Method in brief: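 Cytotoxicity was measured as ATP luminescence (CellTiter-Glo) after 24 or 48 h compound exposure at 37 degrees C. HEK-293 cells in MEM with 10% FBS had been seeded 4 h earlier.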

Row | SMILES | activity change, negative = cytotoxicity
1 | c1csc(CNc2ncnc3ccc(-c4ccc5c(c4)OCO5)cc23)n1 | -13.1% (inactive)
2 | Fc1cccc(CNc2ncnc3ccc(-c4cccnc4)cc23)c1 | -4.29% (inactive)
3 | COc1cccc(-c2ccc3ncnc(NCc4ccc5c(c4)OCO5)c3c2)c1 | 7.41% (inactive)
4 | O=C(O)c1ccc(-c2ccc3ncnc(NCCc4cnc[nH]4)c3c2)o1 | 0.179% (inactive)
5 | CN(CC1CCCO1)c1ncnc2ccc(-c3ccc4c(c3)OCO4)cc12 (configuration not stated) | -9.72% (inactive)
6 | CCN(Cc1cccs1)c1ncnc2ccc(-c3ccc4c(c3)OCO4)cc12 | -18.8% (inactive)
7 | Fc1cccc(CNc2ncnc3ccc(-c4ccoc4)cc23)c1 | 6.22% (inactive)
8 | c1nc(NCCc2cnc[nH]2)c2ccc(-c3ccc4c(c3)OCO4)cc2n1 | -4.05% (inactive)
9 | c1csc(CNc2ncnc3ccc(-c4ccc5c(c4)OCCO5)cc23)c1 | 0.849% (inactive)
10 | Cc1cccc(CNc2ncnc3ccc(-c4ccc5c(c4)OCCO5)cc23)c1 | -23.9% (inactive)
11 | CS(=O)(=O)CCNCc1ccc(-c2ccc3ncnc(Nc4ccc(OCc5cccc(F)c5)c(Cl)c4)c3c2)o1 | 4.65% (inactive)
12 | Cc1csc(CNc2ncnc3ccc(-c4ccco4)cc23)c1 | -6.58% (inactive)
13 | Cc1nc(C(C)N(C)c2ncnc3ccc(-c4ccc5c(c4)OCO5)cc23)cs1 (configuration not stated) | -12.7% (inactive)
14 | Cc1cccc(CNc2ncnc3ccc(-c4cccc(C)c4)cc23)c1 | -2.85% (inactive)
15 | Cc1csc(CNc2ncnc3ccc(-c4ccc5c(c4)OCO5)cc23)c1 | -4.14% (inactive)
16 | Cc1nc(CNc2ncnc3ccc(-c4ccc5c(c4)OCO5)cc23)cs1 | -2.75% (inactive)
17 | CCCN(Cc1cccs1)c1ncnc2ccc(-c3ccc4c(c3)OCO4)cc12 | -4.38% (inactive)
